Assay results from the supplement of paper PMC6555819.

Experiments:
Assay in all cases: PBM binding z-score (relative to random genomic background probes); higher = stronger binding; sequences stand for … in GC…GCGATTGACAGCGTAGAATGAAGG
[1] = test system: FXR:RXRa (NR concentration 270 nM, RXRa partner concentration 90 nM)
Summary of the method: (§1)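 Ligand-free nuclear receptor dimers were bound for 1 h to custom Agilent 4×180K protein-binding microarrays. Detection used antibodies against each partner (one per run). Binding z-scores rest on regression-normalized fluorescence, with random background probes as the reference.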

[2] = test system: LXRa:RXRa (NR concentration 270 nM, RXRa partner concentration 90 nM)
Summary of the method: as §1

[3] = test system: LXRa homodimer (NR concentration 270 nM)
Summary of the method: as §1

[4] = test system: LXRb:RXRa (NR concentration 270 nM, RXRa partner concentration 90 nM)
Summary of the method: as §1

[5] = test system: LXRb homodimer (NR concentration 270 nM)
Summary of the method: as §1

[6] = test system: PPARa:RXRa (NR concentration 270 nM, RXRa partner concentration 90 nM)
Summary of the method: as §1

[7] = test system: PPARg:RXRa (NR concentration 180 nM, RXRa partner concentration 90 nM)
Summary of the method: as §1

[8] = test system: PPARg:RXRa 270nM:90nM, anti-RXR (NR concentration 270 nM, RXRa partner concentration 90 nM)
Summary of the method: as §1

[9] = test system: PPARg:RXRa 30nM:10nM, anti-RXR (NR concentration 30 nM, RXRa partner concentration 10 nM)
Summary of the method: as §1

[10] = test system: PPARg:RXRa 90nM:30nM, anti-RXR (NR concentration 90 nM, RXRa partner concentration 30 nM)
Summary of the method: as §1

[11] = test system: PPARg:RXRa DBDmut IVT, anti-RXR (DBD mutation: RXRa K156A/R161A, NR concentration 270 nM, RXRa partner concentration 90 nM)
Summary of the method: as §1

[12] = test system: PPARg:RXRa IVT, anti-PPARg (NR concentration 270 nM, RXRa partner concentration 90 nM)
Summary of the method: as §1

[13] = test system: PPARg DBDmut:RXRa IVT, anti-PPARg (DBD mutation: PPARg1 K132A/R137A, NR concentration 270 nM, RXRa partner concentration 90 nM)
Summary of the method: as §1

[14] = test system: PPARg DBDmut IVT, anti-PPARg (DBD mutation: PPARg1 K132A/R137A, NR concentration 270 nM)
Summary of the method: as §1

[15] = test system: PPARg homodimer (NR concentration 180 nM)
Summary of the method: as §1

[16] = test system: PXR:RXRa (NR concentration 270 nM, RXRa partner concentration 90 nM)
Summary of the method: as §1

[17] = test system: PXR homodimer (NR concentration 270 nM)
Summary of the method: as §1

[18] = test system: RARa:RXR (NR concentration 270 nM, RXRa partner concentration 90 nM)
Summary of the method: as §1

[19] = test system: RARa homodimer (NR concentration 270 nM)
Summary of the method: as §1

[20] = test system: RARb:RXRa (NR concentration 270 nM, RXRa partner concentration 90 nM)
Summary of the method: as §1

Sequence | PBM binding z-score [1] | PBM binding z-score [2] | PBM binding z-score [3] | PBM binding z-score [4] | PBM binding z-score [5] | PBM binding z-score [6] | PBM binding z-score [7] | PBM binding z-score [8] | PBM binding z-score [9] | PBM binding z-score [10] | PBM binding z-score [11] | PBM binding z-score [12] | PBM binding z-score [13] | PBM binding z-score [14] | PBM binding z-score [15] | PBM binding z-score [16] | PBM binding z-score [17] | PBM binding z-score [18] | PBM binding z-score [19] | PBM binding z-score [20]
ATCTCTAGGTGAAGATAGTTCAGTGAATGCAAAT | 0.203 | 1.02 | 0.126 | 0.441 | 0.00986 | 1.69 | 1.75 | 1.55 | 0.448 | 0.885 | 4.18 | 4.44 | 0.653 | 1.5 | 0.717 | 1.58 | 0.667 | 0.801 | 0.811 | 1.29
AGAACGAGGGCAAGCTGAGTTGATAGCAGAGTAG | 0.521 | 0.295 | -0.476 | 0.14 | -0.878 | 1.4 | 1.32 | 1.19 | 0.0687 | 0.484 | 3.94 | 2.42 | 0.0132 | -0.565 | 0.238 | 1.13 | 0.458 | 0.426 | -0.421 | 2.46
AGTAAAAGTTCAGGACGAGGTAACGTAAAGCACG | 3.83 | 3.28 | 1.42 | 1.75 | 0.493 | 2.63 | 1.81 | 2.14 | 0.671 | 1.29 | -0.481 | 0.814 | 0.943 | 1.31 | 1.74 | 2.71 | 1.45 | 2.39 | 0.986 | 3.85
AAAATGAGGTTATTAAGATCAGGGAATTGCGGTC | 1.95 | 1.63 | 0.3 | 1.44 | -0.0347 | 2.8 | 2.05 | 2.19 | 0.556 | 1.48 | 3.99 | 3.21 | 0.794 | 0.452 | 0.921 | 1.23 | 0.722 | 1.41 | 0.567 | 1.51
CCTAGTAGGCCAGGGTCACTCAAGCATTTCGCTT | 1.96 | 1.56 | -0.322 | 2.01 | -0.98 | 3.69 | 3.5 | 4.07 | 1.36 | 3.22 | 4.28 | 4.48 | -0.152 | -1.37 | 0.886 | 2.55 | -0.126 | 2.8 | -0.346 | 2.65
TAGCCTAGGTCCTGCGGGCCAGTATAGTGTCGGC | -1.69 | -1.08 | -1.14 | -1.49 | -1.06 | -1.2 | -0.732 | -0.789 | -0.922 | -1.13 | -1.61 | -0.181 | -1.11 | -0.969 | -1.72 | -0.971 | -1.03 | -0.898 | -1.52 | -0.954
GATACAGGGTCAGCTAGAGGCCCGAGTATGGAAA | 4.27 | 2.31 | -0.511 | 1.8 | -0.813 | 4.42 | 3.6 | 3.1 | 0.492 | 1.92 | 0.969 | 2.18 | -0.156 | -0.833 | 1.37 | 1.72 | -0.766 | 2.93 | -0.152 | 3.83
GGAACGAGGCCAAAGTTGATAGCATCTGTCGACG | 0.0318 | -0.0376 | -0.578 | -0.183 | -0.827 | 3.46 | 5.8 | 6.25 | 5.14 | 6.31 | 2.57 | 2.98 | -0.146 | -0.0906 | 0.104 | 0.113 | -0.124 | 0.441 | -0.395 | 1.33
ATCTCTAGGTAAAGATACTTCAGTGAATGCAAAT | 0.262 | 0.149 | 0.0511 | 0.403 | 0.44 | 0.361 | 0.884 | 0.723 | 0.521 | 0.608 | 1.8 | 1.32 | 1.1 | 1.13 | 0.534 | 0.635 | 0.252 | 0.522 | 0.591 | -0.033
TCTTCTAGGTCAGTTGGTCAGCTAACGAGCTGCC | 2.21 | 1.87 | 0.567 | 1.71 | 3.5 | 2.99 | 3.77 | 4.43 | 4.38 | 4.54 | 6.39 | 6.42 | 3.22 | 3.33 | 2.21 | 1.3 | 0.447 | 1.58 | 1.05 | 3.79
CTCGAAAAGTCGTGCTCAGGTGAGTATACCAAAC | 0.362 | 0.378 | -0.0855 | 0.084 | -0.108 | 0.252 | -0.24 | -0.203 | -0.421 | -0.205 | -0.109 | 0.391 | 0.0169 | 0.325 | 1.15 | 0.0376 | 0.0183 | 0.523 | -0.119 | 0.264
GCTGGTAGGTCAGGTTGGTCAGCTAACGGGTACG | 1.28 | 1.03 | 0.172 | 0.929 | -0.0209 | 2.05 | 1.44 | 1.88 | 0.102 | 1.02 | 3.54 | 3.65 | -0.271 | 0.163 | 1.32 | 0.581 | 0.431 | 0.986 | 0.462 | 3.16
TCTAGTAGATCAACAGGAGGTTAAGAAAGATCGA | 0.568 | 1.07 | 0.252 | 0.768 | -0.7 | 1.36 | 0.296 | 1.55 | 2.92 | 2.01 | 1.67 | 0.911 | 0.0951 | -0.146 | 0.637 | 0.739 | 0.18 | 1.05 | 0.751 | 0.445
GCCACTGGGGCATCAGCAGGTTACCATAACTTAA | -0.242 | -0.416 | -0.158 | 0.103 | -1.12 | 1.28 | 1.72 | 1.82 | 0.184 | 0.914 | 4.53 | 4.92 | -0.157 | -0.59 | 0.0359 | -0.0612 | -0.589 | 0.475 | -0.576 | 0.955
